Measurements reported in the supplement of paper PMC10849652.
Of roughly 7,900 targets only a part is listed; those with a hit were picked by preference. About 0.6% of all pairs of compound and target were hits. A number with no mark means an inactive call.

How the values were obtained:
Experiment in all cases: log2 fold change, soluble protein after heating vs DMSO (PISA); higher = thermal stabilisation; K562 cells, 10 uM, 30 min; active = over 0.2 and 3.5 SD of the protein, either way, in both replicates (recomputed)
[1] = compound: COC1=CC=C(C=C1)CN2C=CC3=C2C=C(C=C3)C(=O)NO
Procedure, shortened: (§1)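 K562 cells at 2×10^6 cells/mL were treated for 30 min with 10 μM compound, and aliquots were heated for 3 min over 48°C-58°C before pooling. Extraction used PBS with 0.5% NP-40 at 4°C, and soluble protein was the supernatant after 21,000xg for 90 min, measured by TMTpro 16plex LC-MS/MS with channel sums equalised. Thermal stability values, relative to control samples and from duplicates, are log2 fold changes.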

filanesib = compound: CON(C)C(=O)N1N=C(c2cc(F)ccc2F)S[C@@]1(CCCN)c1ccccc1 [filanesib]
Procedure, shortened: as §1

zotarolimus = compound: CO[C@H]1C[C@@H]2CC[C@@H](C)[C@@](O)(O2)C(=O)C(=O)N2CCCC[C@H]2C(=O)O[C@H]([C@H](C)C[C@@H]2CC[C@H](n3cnnn3)[C@H](OC)C2)CC(=O)[C@H](C)/C=C(\C)[C@@H](O)[C@@H](OC)C(=O)[C@H](C)C[C@H](C)/C=C/C=C/C=C/1C [zotarolimus]
Procedure, shortened: as §1

idasanutlin = compound: COc1cc(C(=O)O)ccc1NC(=O)[C@@H]1N[C@@H](CC(C)(C)C)[C@](C#N)(c2ccc(Cl)cc2F)[C@H]1c1cccc(Cl)c1F [idasanutlin]
Procedure, shortened: as §1

alisertib = compound: COc1cc(Nc2ncc3c(n2)-c2ccc(Cl)cc2C(c2c(F)cccc2OC)=NC3)ccc1C(=O)O [alisertib]
Procedure, shortened: as §1

[2] = compound: COc1cc2nc(-c3cc(F)ccc3O)nc(N[C@@H]3CNC[C@H]3C(C)(C)O)c2cc1OC
Procedure, shortened: as §1

gefitinib = compound: COc1cc2ncnc(Nc3ccc(F)c(Cl)c3)c2cc1OCCCN1CCOCC1 [gefitinib]
Procedure, shortened: as §1

[3] = compound: COc1cccc2cc(-c3nc([C@H]4CC[C@H](C(=O)O)CC4)n4ncnc(N)c34)[nH]c12
Procedure, shortened: as §1

lapatinib = compound: CS(=O)(=O)CCNCc1ccc(-c2ccc3ncnc(Nc4ccc(OCc5cccc(F)c5)c(Cl)c4)c3c2)o1 [lapatinib]
Procedure, shortened: as §1

pictilisib = compound: CS(=O)(=O)N1CCN(Cc2cc3nc(-c4cccc5[nH]ncc45)nc(N4CCOCC4)c3s2)CC1 [pictilisib]
Procedure, shortened: as §1

[4] = compound: CS(=O)(=O)c1ccc(-c2cnc(N)c(C(=O)Nc3ccccc3)n2)cc1
Procedure, shortened: as §1

crizotinib = compound: C[C@@H](Oc1cc(-c2cnn(C3CCNCC3)c2)cnc1N)c1c(Cl)ccc(F)c1Cl [crizotinib]
Procedure, shortened: as §1

[5] = compound: C[C@@H]1COCCN1C2=NC(=NC(=C2)C3(CC3)S(=O)(=O)C)C4=C5C=CNC5=CC=C4
Procedure, shortened: as §1

[6] = compound: C[C@H](C1=CC=C(C=C1)C(=O)NC2=C3C=CNC3=NC=C2)N
Procedure, shortened: as §1

duvelisib = compound: C[C@H](Nc1ncnc2nc[nH]c12)c1cc2cccc(Cl)c2c(=O)n1-c1ccccc1 [duvelisib]
Procedure, shortened: as §1

gandotinib = compound: Cc1cc(Nc2cc(CN3CCOCC3)c3nc(C)c(Cc4ccc(Cl)cc4F)n3n2)n[nH]1 [gandotinib]
Procedure, shortened: as §1

tozasertib = compound: Cc1cc(Nc2cc(N3CCN(C)CC3)nc(Sc3ccc(NC(=O)C4CC4)cc3)n2)n[nH]1 [tozasertib]
Procedure, shortened: as §1

[7] = compound: Cc1cc(SCc2sc(-c3ccc(C(F)(F)F)cc3)nc2C)ccc1OCC(=O)O
Procedure, shortened: as §1

doramapimod = compound: Cc1ccc(-n2nc(C(C)(C)C)cc2NC(=O)Nc2ccc(OCCN3CCOCC3)c3ccccc23)cc1 [doramapimod]
Procedure, shortened: as §1

ispinesib = compound: Cc1ccc(C(=O)N(CCCN)[C@@H](c2nc3cc(Cl)ccc3c(=O)n2Cc2ccccc2)C(C)C)cc1 [ispinesib]
Procedure, shortened: as §1

Chain of UniProt Q9UKI8 (Q9UKI8 whole entry, looked up): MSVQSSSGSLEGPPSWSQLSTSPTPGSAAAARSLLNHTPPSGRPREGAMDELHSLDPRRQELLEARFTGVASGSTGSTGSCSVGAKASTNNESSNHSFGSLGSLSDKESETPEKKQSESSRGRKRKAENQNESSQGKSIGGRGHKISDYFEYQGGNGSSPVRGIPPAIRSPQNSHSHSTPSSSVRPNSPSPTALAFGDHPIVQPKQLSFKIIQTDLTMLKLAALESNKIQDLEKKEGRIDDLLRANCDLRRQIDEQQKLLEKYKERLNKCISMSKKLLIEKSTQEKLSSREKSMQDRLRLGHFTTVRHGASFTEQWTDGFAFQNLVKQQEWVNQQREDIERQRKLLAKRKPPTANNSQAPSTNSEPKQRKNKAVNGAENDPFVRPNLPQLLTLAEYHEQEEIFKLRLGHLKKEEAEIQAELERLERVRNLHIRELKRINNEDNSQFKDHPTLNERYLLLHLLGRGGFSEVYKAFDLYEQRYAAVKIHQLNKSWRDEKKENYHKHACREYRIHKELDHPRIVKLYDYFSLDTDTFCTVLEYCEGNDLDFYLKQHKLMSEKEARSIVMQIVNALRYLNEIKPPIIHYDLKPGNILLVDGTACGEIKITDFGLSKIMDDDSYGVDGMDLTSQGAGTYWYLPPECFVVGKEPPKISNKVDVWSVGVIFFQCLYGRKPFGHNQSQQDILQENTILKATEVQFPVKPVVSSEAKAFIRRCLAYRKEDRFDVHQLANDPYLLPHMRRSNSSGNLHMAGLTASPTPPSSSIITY
Chain of UniProt P27105 (P27105 whole entry, looked up): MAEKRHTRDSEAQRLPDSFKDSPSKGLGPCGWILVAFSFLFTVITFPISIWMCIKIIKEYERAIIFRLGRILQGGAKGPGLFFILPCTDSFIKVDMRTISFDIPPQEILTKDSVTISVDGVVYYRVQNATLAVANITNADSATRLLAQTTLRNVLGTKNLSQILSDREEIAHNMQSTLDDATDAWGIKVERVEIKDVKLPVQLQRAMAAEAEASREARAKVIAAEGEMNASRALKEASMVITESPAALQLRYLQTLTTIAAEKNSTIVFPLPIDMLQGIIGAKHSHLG
Chain of UniProt P42226 (P42226 whole entry, looked up): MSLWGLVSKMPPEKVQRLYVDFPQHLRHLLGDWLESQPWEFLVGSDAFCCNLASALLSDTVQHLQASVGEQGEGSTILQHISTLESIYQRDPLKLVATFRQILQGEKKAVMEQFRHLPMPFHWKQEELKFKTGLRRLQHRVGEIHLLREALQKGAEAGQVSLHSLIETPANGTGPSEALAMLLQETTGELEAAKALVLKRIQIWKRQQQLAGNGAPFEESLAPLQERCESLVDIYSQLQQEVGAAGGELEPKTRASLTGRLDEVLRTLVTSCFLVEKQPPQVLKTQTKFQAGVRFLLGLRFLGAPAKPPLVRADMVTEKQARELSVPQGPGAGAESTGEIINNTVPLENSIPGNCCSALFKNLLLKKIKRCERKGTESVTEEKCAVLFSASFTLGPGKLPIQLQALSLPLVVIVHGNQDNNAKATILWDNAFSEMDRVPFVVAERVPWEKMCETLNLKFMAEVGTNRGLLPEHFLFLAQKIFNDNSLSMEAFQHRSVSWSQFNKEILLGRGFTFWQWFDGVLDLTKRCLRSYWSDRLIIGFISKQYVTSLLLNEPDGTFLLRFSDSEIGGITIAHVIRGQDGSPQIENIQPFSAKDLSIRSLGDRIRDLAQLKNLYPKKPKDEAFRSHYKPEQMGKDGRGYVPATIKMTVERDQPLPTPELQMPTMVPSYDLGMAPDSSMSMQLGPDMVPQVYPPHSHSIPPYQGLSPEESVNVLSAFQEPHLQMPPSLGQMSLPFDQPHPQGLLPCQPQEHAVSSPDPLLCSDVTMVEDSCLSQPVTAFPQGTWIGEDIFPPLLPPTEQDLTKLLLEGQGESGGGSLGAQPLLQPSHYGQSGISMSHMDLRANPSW
Chain of UniProt Q9Y5W9 (Q9Y5W9 whole entry, looked up): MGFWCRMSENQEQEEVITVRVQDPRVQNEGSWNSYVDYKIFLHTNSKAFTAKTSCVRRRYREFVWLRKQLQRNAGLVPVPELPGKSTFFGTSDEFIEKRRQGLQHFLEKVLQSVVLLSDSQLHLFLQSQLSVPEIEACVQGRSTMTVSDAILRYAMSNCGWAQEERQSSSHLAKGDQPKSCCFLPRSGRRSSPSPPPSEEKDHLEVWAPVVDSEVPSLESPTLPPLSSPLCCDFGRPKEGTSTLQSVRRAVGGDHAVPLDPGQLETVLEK
Chain of UniProt P62072 (P62072 whole entry, looked up): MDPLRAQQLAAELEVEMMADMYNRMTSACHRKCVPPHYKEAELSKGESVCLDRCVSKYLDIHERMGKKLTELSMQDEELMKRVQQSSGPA
Chain of UniProt Q6P1M0 (Q6P1M0 whole entry, looked up): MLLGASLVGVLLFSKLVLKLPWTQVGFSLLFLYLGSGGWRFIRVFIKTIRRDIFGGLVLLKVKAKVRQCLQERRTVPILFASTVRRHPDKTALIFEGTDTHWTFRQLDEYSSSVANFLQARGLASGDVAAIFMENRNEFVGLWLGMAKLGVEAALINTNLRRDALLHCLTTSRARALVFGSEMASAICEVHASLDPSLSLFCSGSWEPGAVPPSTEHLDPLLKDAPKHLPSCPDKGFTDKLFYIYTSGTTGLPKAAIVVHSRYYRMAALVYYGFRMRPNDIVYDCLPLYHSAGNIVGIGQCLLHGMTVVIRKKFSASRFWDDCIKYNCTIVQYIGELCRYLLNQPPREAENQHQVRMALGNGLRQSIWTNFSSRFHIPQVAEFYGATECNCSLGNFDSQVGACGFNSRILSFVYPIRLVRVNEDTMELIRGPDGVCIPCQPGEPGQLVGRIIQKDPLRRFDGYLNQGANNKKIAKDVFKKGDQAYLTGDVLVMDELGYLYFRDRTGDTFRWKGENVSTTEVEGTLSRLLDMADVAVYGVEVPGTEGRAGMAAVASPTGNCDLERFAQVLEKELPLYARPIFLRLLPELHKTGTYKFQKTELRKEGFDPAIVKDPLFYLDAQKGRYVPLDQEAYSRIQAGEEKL
Chain of UniProt Q8NBW4 (Q8NBW4 whole entry, looked up): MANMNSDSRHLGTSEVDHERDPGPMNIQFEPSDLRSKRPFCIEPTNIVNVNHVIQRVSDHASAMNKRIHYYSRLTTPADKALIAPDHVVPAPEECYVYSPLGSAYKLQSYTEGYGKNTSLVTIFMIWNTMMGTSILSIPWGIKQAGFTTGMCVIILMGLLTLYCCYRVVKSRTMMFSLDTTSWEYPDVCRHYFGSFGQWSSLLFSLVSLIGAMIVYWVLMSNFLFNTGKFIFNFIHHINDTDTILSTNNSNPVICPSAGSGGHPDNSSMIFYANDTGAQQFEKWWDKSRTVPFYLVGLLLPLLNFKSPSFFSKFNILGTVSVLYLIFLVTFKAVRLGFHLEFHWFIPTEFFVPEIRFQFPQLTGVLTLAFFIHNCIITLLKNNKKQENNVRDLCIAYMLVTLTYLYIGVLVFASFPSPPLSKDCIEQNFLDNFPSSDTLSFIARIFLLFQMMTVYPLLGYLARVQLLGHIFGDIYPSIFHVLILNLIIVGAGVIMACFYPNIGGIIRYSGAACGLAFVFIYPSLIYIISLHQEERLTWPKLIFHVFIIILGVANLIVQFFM
Chain of UniProt Q9ULP9 (Q9ULP9 whole entry, looked up): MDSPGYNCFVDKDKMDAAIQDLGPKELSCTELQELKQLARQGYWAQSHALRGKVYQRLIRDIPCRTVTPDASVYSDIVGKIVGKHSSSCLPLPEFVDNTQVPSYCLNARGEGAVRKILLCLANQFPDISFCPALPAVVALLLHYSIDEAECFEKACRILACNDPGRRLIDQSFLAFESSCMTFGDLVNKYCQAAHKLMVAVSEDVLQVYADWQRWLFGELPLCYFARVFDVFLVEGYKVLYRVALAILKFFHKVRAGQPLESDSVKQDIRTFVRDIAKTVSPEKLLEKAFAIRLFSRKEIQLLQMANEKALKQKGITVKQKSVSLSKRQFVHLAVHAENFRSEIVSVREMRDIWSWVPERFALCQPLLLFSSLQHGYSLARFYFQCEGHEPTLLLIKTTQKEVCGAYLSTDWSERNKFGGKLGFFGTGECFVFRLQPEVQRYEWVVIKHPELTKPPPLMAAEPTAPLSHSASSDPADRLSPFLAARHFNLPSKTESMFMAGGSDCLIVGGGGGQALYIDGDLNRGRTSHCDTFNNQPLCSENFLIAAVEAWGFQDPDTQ
Chain of UniProt Q658P3 (Q658P3 whole entry, looked up): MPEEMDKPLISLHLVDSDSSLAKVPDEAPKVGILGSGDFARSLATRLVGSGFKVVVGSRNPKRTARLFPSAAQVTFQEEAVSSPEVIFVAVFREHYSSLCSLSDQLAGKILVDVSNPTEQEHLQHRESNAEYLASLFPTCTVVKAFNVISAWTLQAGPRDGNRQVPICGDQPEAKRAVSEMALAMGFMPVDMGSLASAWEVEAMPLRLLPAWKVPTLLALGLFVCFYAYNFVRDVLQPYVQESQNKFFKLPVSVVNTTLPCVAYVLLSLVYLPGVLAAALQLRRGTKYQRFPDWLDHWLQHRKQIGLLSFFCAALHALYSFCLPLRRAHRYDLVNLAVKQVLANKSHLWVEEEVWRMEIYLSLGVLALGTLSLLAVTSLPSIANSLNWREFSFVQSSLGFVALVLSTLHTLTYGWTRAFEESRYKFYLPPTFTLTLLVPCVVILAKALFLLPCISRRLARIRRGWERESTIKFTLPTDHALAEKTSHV
Chain of UniProt Q92844 (Q92844 whole entry, looked up): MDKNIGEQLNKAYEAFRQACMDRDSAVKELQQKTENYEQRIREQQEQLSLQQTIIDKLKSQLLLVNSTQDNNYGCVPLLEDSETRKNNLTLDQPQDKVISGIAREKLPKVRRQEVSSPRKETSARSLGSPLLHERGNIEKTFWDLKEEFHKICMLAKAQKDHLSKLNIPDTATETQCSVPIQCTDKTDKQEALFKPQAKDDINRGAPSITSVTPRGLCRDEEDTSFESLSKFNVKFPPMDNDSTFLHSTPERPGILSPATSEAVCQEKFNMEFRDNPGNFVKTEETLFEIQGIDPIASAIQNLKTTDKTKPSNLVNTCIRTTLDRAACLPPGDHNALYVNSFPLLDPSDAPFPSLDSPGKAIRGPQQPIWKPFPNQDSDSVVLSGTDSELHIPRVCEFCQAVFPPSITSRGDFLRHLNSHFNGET

| Target | log2 fold change [1] | log2 fold change (filanesib) | log2 fold change (zotarolimus) | log2 fold change (idasanutlin) | log2 fold change (alisertib) | log2 fold change [2] | log2 fold change (gefitinib) | log2 fold change [3] | log2 fold change (lapatinib) | log2 fold change (pictilisib) | log2 fold change [4] | log2 fold change (crizotinib) | log2 fold change [5] | log2 fold change [6] | log2 fold change (duvelisib) | log2 fold change (gandotinib) | log2 fold change (tozasertib) | log2 fold change [7] | log2 fold change (doramapimod) | log2 fold change (ispinesib) |
| --- | --- | --- | --- | --- | --- | --- | --- | --- | --- | --- | --- | --- | --- | --- | --- | --- | --- | --- | --- | --- |
| SRSF2 (UniProt Q01130) | -0.071 | 0.118 | 0 | 0.123 | -0.076 | -0.003 | 0.038 | 0.024 | 0.039 | 0.027 | 0.005 | 0.023 | -0.107 | 0.006 | 0.013 | 0.092 | -0.037 | -0.006 | -0.033 | -0.036 |
| TIMM10 (UniProt P62072) | -0.043 | -0.038 | -0.023 | -0.019 | 0.01 | -0.12 | 0.015 | 0.03 | -0.026 | 0.008 | -0.035 | 0.051 | 0.099 | -0.006 | 0.105 | 0.052 | 0.053 | 0.027 | 0.021 | 0.103 |
| STK38 (UniProt Q15208) | 0.029 | -0.024 | 0.036 | -0.009 | 0.007 | -0.006 | -0.038 | -0.01 | -0.001 | 0.146 | 0.081 | -0.087 | 0.089 | -0.031 | 0.052 | -0.024 | 0.065 | 0.072 | -0.011 | 0.026 |
| SLC7A6 (UniProt Q92536) | -0.236 (active) | 0.009 | -0.001 | -0.02 | -0.069 | 0.028 | 0.073 | 0.048 | 0.033 | 0.048 | -0.011 | 0.065 | -0.173 | -0.149 | 0.116 | -0.114 | -0.006 | -0.041 | 0.001 | 0.17 |
| STOM (UniProt P27105) | 0.004 | -0.068 | -0.083 | 0.046 | -0.154 | -0.045 | -0.062 | -0.004 | 0.067 | -0.022 | 0.086 | -0.005 | -0.035 | 0.182 | 0.011 | 0.268 | -0.015 | 0.01 | -0.006 | -0.29 |
| TANK (UniProt Q92844) | 0.017 | 0.03 | -0.024 | 0.02 | -0.028 | 0.097 | -0.032 | 0.048 | -0.015 | 0.027 | -0.032 | 0.287 | -0.021 | 0.069 | 0.038 | 0.135 | 0.112 | 0.091 | -0.015 | -0.064 |
| TBC1D24 (UniProt Q9ULP9) | 0.032 | -0.145 | 0.006 | -0.127 | -0.102 | -0.028 | 0.007 | 0.05 | 0.032 | -0.082 | 0.018 | -0.235 | 0.08 | -0.014 | 0.04 | -0.361 | -0.119 | 0.073 | 0.061 | -0.218 |
| SLC38A9 (UniProt Q8NBW4) | 0.033 | 0.064 | -0.012 | -0.004 | 0 | 0.053 | -0.012 | 0.121 | -0.065 | -0.027 | 0.165 | -0.201 | 0.052 | 0.003 | 0.081 | -0.018 | 0.001 | -0.058 | 0.067 | -0.474 (active) |
| SURF1 (UniProt Q15526) | 0.053 | -0.032 | -0.008 | 0.025 | -0.098 | -0.004 | -0.055 | 0.083 | 0.058 | 0.051 | -0.001 | -0.008 | 0.043 | -0.013 | 0 | -0.066 | 0.016 | 0.032 | 0.01 | -0.181 |
| SLC27A4 (UniProt Q6P1M0) | 0.134 | 0.038 | 0.056 | -0.084 | -0.001 | 0.032 | 0.033 | -0.022 | 0.055 | -0.078 | -0.008 | 0.069 | 0.059 | -0.015 | 0.082 | 0.122 | 0.001 | 0.123 | 0 | -0.103 |
| TLK2 isoform 2 (UniProt Q86UE8) | -0.019 | 0.038 | 0.032 | 0.087 | 0.115 | -0.036 | 0.007 | 0.06 | 0.041 | -0.071 | -0.063 | -0.031 | 0.139 | -0.095 | -0.007 | 0.165 | -0.047 | -0.07 | -0.042 | 0.019 |
| STEAP3 isoform 2 (UniProt Q658P3) | -0.028 | -0.014 | -0.06 | -0.11 | -0.028 | 0.035 | -0.01 | 0.025 | 0.013 | 0.227 (active) | 0.065 | -0.003 | 0.022 | -0.013 | 0.054 | -0.032 | -0.006 | 0.012 | 0.003 | -0.159 |
| SNX11 (UniProt Q9Y5W9) | 0.025 | -0.128 | 0.043 | -0.008 | -0.062 | -0.15 | -0.05 | 0.038 | 0.014 | -0.173 | -0.062 | -0.76 (active) | -0.021 | 0.012 | -0.486 (active) | -0.378 | -0.001 | 0.14 | -0.017 | -0.536 (active) |
| TLK1 (UniProt Q9UKI8) | -0.011 | -0.021 | 0.019 | -0.009 | -0.023 | -0.029 | 0.006 | 0.064 | -0.018 | -0.04 | -0.058 | -0.008 | 0.101 | -0.028 | 0.019 | 0.145 | -0.004 | 0.028 | -0.023 | 0.026 |
| STAT6 (UniProt P42226) | 0.019 | 0.091 | 0.055 | 0.102 | 0.094 | 0.002 | 0.014 | 0.155 | -0.016 | -0.13 | -0.083 | -0.037 | 0.028 | -0.011 | -0.132 | -0.269 | 0.171 | -0.123 | 0.043 | -0.033 |
| SUN2 (UniProt Q9UH99) | 0.028 | 0.013 | 0.017 | 0.077 | -0.044 | -0.194 | -0.078 | -0.007 | 0.066 | 0.071 | -0.001 | -0.094 | 0.063 | 0.044 | -0.008 | 0.004 | -0.008 | 0.05 | 0.077 | -0.104 |
